The text below walks through data of PubChem BioAssay (NCI).

Test in all cases: NCI-60 one-dose screen, 48 h (100 = growth as untreated, 0 = no growth, -100 = all killed)
Conditions in all cases: 10 µM unless noted

Assay [1] relates to HCT-15 colon.
Assay [2] relates to HT29 colon.
The subject of assay [3] is SNB-75 CNS.
Assay [4] relates to SNB-19 CNS.
The test system of assay [5] is U251 CNS.
For assay [6], the system named is PC-3 prostate.
In assay [7] the test system is SK-MEL-5 melanoma.
Assay [8] deals with UACC-62 melanoma.
For assay [9], the system named is LOX IMVI melanoma.
Assay [10] deals with SK-MEL-28 melanoma.

About 83,000 compounds went through this panel and 20% of them were active in at least one assay; those are over-represented in the sample as a whole.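 Note: values are percent growth. 100 is the growth of untreated cells, values between 100 and 0 indicate rising inhibition; between -100 and 0 indicates cell death.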 Values without a mark were called inactive. Active and inactive are the calls of the source. Rule for the calls: active = growth percent below 10; inactive = the rest.

`CC(C)NS(=O)(=O)c1cccc(-c2ccc3c(=O)n(CCCN)c4c(c3c2)C(=O)c2ccccc2-4)c1`: the growth in [1] is 102%; in assay [2], 89.6%; in assay [3], 82.3%; in [4], 111%; in assay [5], 104%; in assay [6] it was 102%. The growth in assay [7] was 98.8%; in assay [8], 108%; in assay [9], 94.4%; in assay [10] it was 110%.
Take `COc1cc(C(C)c2ccc3c(ccn3C)c2)cc(OC)c1OC` (stereo not given): the growth in assay [1] was 15.9%; in [2] it was 3.88% (active); in assay [3], 47%; in [4] it was 33.5%; in assay [5] it was 14.4%; in [6] it was 23.2%. The growth in [7] was -51.8% (active); in assay [8], 32.7%; in assay [9], 23.2%; in assay [10], 67%.
As to `CC(=O)Nc1ccc2c(c1)Cc1cc(F)ccc1-2`, the growth is 105% in assay [1]; 92.2% in assay [2]; 87.4% in [3]; 103% in assay [4]; 95.5% in assay [5]; 95.5% in [6]. For the same compound, the growth in [7] is 102%; in assay [8] it was 90.7%; in assay [9] it was 95.8%; in assay [10], 117%.
With `Cn1cc(-c2ccc3c(c2)ncn3-c2ccc(CC(=O)Nc3cc(C(C)(C)C)on3)cc2)cn1`, the growth is 16.1% in [1]; 27.1% in assay [2]; -20.6% (active) in assay [3]; 58.5% in [4]; 31.3% in assay [5]; 43.5% in [6]. Besides, the growth in assay [7] was 48.2%; in [8] it was 35.4%; in assay [9] it was 12.6%; in assay [10], 48.5%.
`Cc1cc(C)c(NC(=O)c2sc3nc4c(cc3c2N)CCCCCC4)c(C)c1`: the growth in assay [1] is 41.1%; in assay [2] it was 19%; in assay [3], 57.6%; in assay [4], 49.1%; in [5], 35.3%; in assay [6] it was 47.9%. Further, the growth in assay [7] was 57.1%; in [8] it was 34.5%; in assay [9], 58.7%; in [10], 75.2%.
Regarding `CCSc1ccc(C2C(Br)C(=O)N2c2cc(OC)c(OC)c(OC)c2)cc1` (stereo not given), the growth in assay [1] is 15.2%; in [2], 2.99% (active); in assay [3] it was 51.1%; in [4], 33.4%; in assay [5], 12.1%; in [6], 20%. The growth in assay [7] is -11.3% (active); in assay [8], 29.6%; in [9], 25.7%; in assay [10], 56.7%.
Regarding `CC(C)(C)c1ccc2oc(=O)n(SC(Cl)(Cl)Cl)c2c1`, the growth in [1] is 99.1%; in assay [2] it was 90.4%; in [3], 98.1%; in [4], 112%; in assay [5], 104%; in assay [6] it was 99.3%. The growth is 107% in assay [7], 109% in assay [8], 93.4% in assay [9] and 112% in [10].
In the case of `COc1ccccc1C(=O)/C=C/c1cc2cccc(OC)c2[nH]c1=O`, the growth in [1] was -12.5% (active); in assay [2], -39.1% (active); in [3] it was 34.3%; in assay [4], -4.63% (active); in assay [5] it was -55.7% (active); in assay [6] it was 31.1%. For the same compound, the growth in assay [7] is -39.2% (active); in [8], -29.1% (active); in assay [9], -63.5% (active); in [10], 2.94% (active).
For the compound `COc1ccc(C(=O)c2cc(F)c(F)c(OC)c2F)cc1OC(=O)CCl`, the growth in assay [1] was 26.4%; in assay [2], 94.8%; in assay [3], 42.9%; in assay [4], 39.1%; in assay [5], 31.3%; in assay [6], 38.4%. Besides, the growth in assay [7] was 29%; in [8], 31.7%; in [9], 34.7%; in assay [10], 57.9%.
As to `C=C(C)[C@@H]1CC[C@]2(C(=O)N3CCN(C)CC3)CC[C@]3(C)[C@H](CC[C@@H]4[C@@]5(C)C/C(=C/c6ccco6)C(=O)C(C)(C)[C@@H]5CC[C@]43C)[C@@H]12`, the growth in assay [1] is 46.6%; in assay [2], 25.8%; in [3], 68%; in [4] it was 80.1%; in assay [5], 60.9%; in assay [6] it was 37.2%. Moreover, the growth is 68.9% in assay [7], 76.1% in assay [8], 30.1% in assay [9] and 55.7% in assay [10].
Turning to `O=C(O)C(C(=O)O)c1cccc2ccccc12`, the growth in assay [1] was 104%; in [2], 94.9%; in assay [3], 99.3%; in assay [4], 98.3%; in assay [5], 99.5%; in assay [6], 100%. In addition, the growth in assay [7] was 103%; in assay [8] it was 96.8%; in [9] it was 97.4%; in assay [10] it was 111%.
